# Source: PubChem BioAssay
# NPC1 promoter act = activators of NPC1 promoter | Huh7 NPC1 promoter luciferase reporter, 24 h | Potency, µM (titrated, usually from 9.22 µM), without a hit: top-dose activation, actives largely listed as activators | hit rate 2.4% among 320,000; further: % of control where 0% means no effect; nearly all actives have a fitted effect of over 60% in size
#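 Readout is luciferase luminescence, reflecting NPC1 promoter activation in stably transfected Huh7 cells after 24 h compound exposure at 37 °C in reduced-serum medium with 10% FBS.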
# SMN2 splice up = increases expression of the SMN2 splice variant. Potency, µM (series often up to 46.1 µM), for the others: top-dose activity change, positive = activation, actives largely listed as activators. HEK293 SMN2-luciferase splicing reporter, luminescence, 30-36 h. hit rate 2.8% among 210,000; further: % of control where 0% means no effect; nearly all actives have a fitted effect of over 55% in size
#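 HEK293 cells carry an SMN2 minigene-luciferase reporter in which exon 7 inclusion puts luciferase in frame. Cells were seeded at 2000 cells/well, attached for 10-12 hours, then exposed to compounds for 30-36 hours at 37C before ONE-Glo luminescence.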
# FLuc modulator = firefly luciferase modulation, counter-screen for miR-21 project. Potency, µM (doses to about 57.5 µM), inactives show top-dose activity change, negative = inhibition, usual class: inhibitors. P08659. hit rate 6.9% among 360,000. AID 588342. purified FLuc, Km substrates, luminescence inhibition;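 further: plate controls were vehicle for no effect and reference inhibitor for full effect; nearly all actives have a fitted effect of over 55% in size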
# Target sequence (P08659 whole entry, looked up): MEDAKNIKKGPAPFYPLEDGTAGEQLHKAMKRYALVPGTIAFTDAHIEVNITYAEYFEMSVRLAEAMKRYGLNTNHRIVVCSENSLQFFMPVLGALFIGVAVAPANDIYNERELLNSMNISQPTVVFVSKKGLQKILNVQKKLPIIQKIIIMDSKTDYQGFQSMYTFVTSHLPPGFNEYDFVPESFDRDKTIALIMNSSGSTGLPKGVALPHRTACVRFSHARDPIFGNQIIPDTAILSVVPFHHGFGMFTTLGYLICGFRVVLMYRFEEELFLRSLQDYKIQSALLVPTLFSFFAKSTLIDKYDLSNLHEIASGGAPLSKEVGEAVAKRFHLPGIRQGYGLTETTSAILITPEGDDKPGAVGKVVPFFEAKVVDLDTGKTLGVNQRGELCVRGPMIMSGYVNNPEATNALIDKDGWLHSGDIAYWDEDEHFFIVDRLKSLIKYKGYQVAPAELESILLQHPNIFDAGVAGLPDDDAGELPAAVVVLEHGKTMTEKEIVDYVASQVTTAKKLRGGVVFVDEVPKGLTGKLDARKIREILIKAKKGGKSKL
#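 Biochemical qHTS of compounds, final roughly 60 µM downward over six points, against 10 nM purified firefly luciferase using Km concentrations of substrates (10 uM D-luciferin, 10 uM ATP) in Tris acetate pH 7.5 buffer; luminescence output.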
# ELG1 genotoxic = induces genotoxicity in HEK293T cells with luciferase-tagged ELG1; HEK293T ELG1-luciferase reporter, luminescence, 16 h; Potency, µM (top dose mostly 46 µM), inactives show top-dose activity change, positive = activation, usual class: activators; hit rate 1.3% among 330,000; further: % of control where 0% means no effect; nearly all actives have a fitted effect of over 60% in size
#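 16 hr compound incubation (37 °C, 5% CO2) of HEK293T cells carrying luciferase-tagged ELG1; luciferase then measured by ONE-Glo luminescence after 30 min at RT.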
# Rab9 promoter act = activates the Rab9 promoter; hit rate 2.8% among 320,000; Huh7 Rab9 promoter-luciferase reporter, luminescence, 24 h; Potency, µM (doses to about 9.22 µM), for the others: top-dose activation, negative = inhibition, hits mostly activators; AID 485297; further: % of control where 0% means no effect; nearly all actives have a fitted effect of over 60% in size
#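 Steps: seed 1500 Huh7 Rab9-luc cells per well, rest 2 h at 37 °C; add compound in DMSO; incubate 24 h; add luciferase reagent, 10 min ambient; read luminescence.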
# * = called active by the depositor; ? = inconclusive; . = no result given; [ ] = remark or other dose. Most compounds without a hit are left out; they make up all but 7.4% or so of the library. The call rests on the fitted dose curve; in most records, active means well fitted curve in the direction sought with a large enough effect; inconclusive means small, poorly fitted or top-dose-only effect, or another doubt; inactive means no such curve, though single readings can be large; an effect the other way counts as inactive or inconclusive. Potency means the concentration at half of the fitted maximal effect.
SMILES,NPC1 promoter act,SMN2 splice up,FLuc modulator,ELG1 genotoxic,Rab9 promoter act
CC1CCN(C(=O)Cn2cnc3c(cnn3C(C)(C)C)c2=O)CC1,?,16µM*,?,?,3.2µM*
CCc1ccc(OCC(=O)N/N=C2\CC(=O)c3ccccc32)cc1,14%,-4%,12µM*,-2%,13%
O=C(Nc1nc2ccccc2[nH]1)c1ccc(F)c(S(=O)(=O)N2CCOCC2)c1,?,?,17µM*,14%,?
CCCCOc1cccc(C(=O)N(Cc2ccc(Br)o2)C2CCS(=O)(=O)C2)c1 (stereo not drawn),.,.,-4%,.,.
C=CCn1c2ccccc2c(=O)c2cc(C#CC[C@@H](C)O)ccc21,3.2µM*,.,2.1µM*,?,?
COc1cc(C2C(C#N)=C(N)N(N(C)C)C3=C2C(=O)CCC3)ccc1O (stereo not drawn),0%,.,-3%,-1%,-3%
CC1(C)CC(=O)c2c(O)cc(OCC(=O)N3CCN(c4ccc(F)cc4)CC3)cc2O1,-3%,.,21µM*,-13%,4%
Cn1c(C(=O)NCC2CCCO2)cc2oc3ccccc3c21 (stereo not drawn),2.8µM*,6%,13µM*,?,1.6µM*
Cc1cc2oc(=O)c(CC(=O)O)c(C)c2c2occ(-c3ccc(F)cc3)c12,.,12%,6.7µM*,.,.
COc1cccc(/C=N/NC(=O)CSCC(=O)Nc2ccccc2)c1O,-33%,.,?,1%,-46%
O=C(Nc1ccc(-n2cnnn2)cc1)c1cn2ccccc2n1,1.6µM*,.,?,?,1.6µM*
COC(=O)[C@@]1(Cc2ccccc2-c2ccco2)C=C[C@H](C)[C@@H](c2ccccc2)N1C(=O)C(F)(F)F,.,0%,.,.,.
COc1nc(C)ccc1-c1noc(-c2ccccn2)n1,1.3µM*,8.9µM*,6µM*,1.2µM*,0.56µM*
CN(C(=O)COC(=O)c1cc2ccccc2cc1O)c1c(N)n(Cc2ccccc2)c(=O)[nH]c1=O,6%,.,-8%,-3%,0%
Cc1cc(=O)[nH]c(N/N=C/c2sccc2C)n1,7%,?,?,11%,28%
Cc1ccc(C(=O)Nc2ccc3ccccc3n2)cc1,3.2µM*,.,1.7µM*,?,0.63µM*
C[n+]1cc[nH]c1SCC(=O)c1ccc(Cl)cc1,25%,?,.,?,?
O=C(Nc1ccc2c(c1)CCCN2C(=O)c1cccs1)c1ccccc1C(F)(F)F,.,.,-3%,.,.
CCNC(=S)/N=C(\N)Nc1nc(C)c2cc(C)ccc2n1,3.5µM*,.,6µM*,?,2.8µM*
CN1CCc2nc(NC(=O)c3cccc(OC(F)F)c3)sc2C1,24%,16%,11µM*,?,22%
CC(=O)Nc1ccc(NC(=O)CSc2nccn2Cc2ccco2)cc1,10%,.,?,10%,27%
COc1cn(-c2ccccc2)nc1C(=O)Nc1ccccc1,?,.,13µM*,16%,?
C/C(=N/Nc1nc(C)cc(-c2ccccc2)n1)c1ccco1,?,16%,15µM*,-5%,?
CC(C)N1CCc2c(sc(NC(=O)c3nc4ccccc4s3)c2C(N)=O)C1,0%,-9%,17µM*,1%,-1%
COc1cccc(NC(=O)CCC(=O)Nc2ccc3nc(N4CCOCC4)cc(C)c3c2)c1,?,.,6µM*,13%,2.5µM*
SMILES,NPC1 promoter act,SMN2 splice up,FLuc modulator,ELG1 genotoxic,Rab9 promoter act
Cc1ccc(N(C)S(=O)(=O)c2cccc(C(=O)NCC(c3cccs3)N3CCOCC3)c2)cc1 (stereo not drawn),0%,.,0%,-10%,-3%
Cc1cc(=O)[nH]c(N/N=C/c2ccc([N+](=O)[O-])cc2)n1,-2%,-10%,-1%,10%,0%
O=C(OC1CCS(=O)(=O)c2sccc21)c1ccccc1 (stereo not drawn),1%,-17%,-1%,-2%,-1%
Nc1ccc2nc(NC(=O)C3CCCCC3)sc2c1,?,14µM*,6.7µM*,21µM*,4.5µM*
O=C1Nc2ccccc2/C1=N/N=C/c1cccc(O)c1,14%,.,?,3%,1%
CCOc1ccc(/C=C2\SC(=S)N(CC(=O)NCCCN3CCOCC3)C2=O)cc1,1%,.,3µM*,-8%,19%
Cc1ccc([N+](=O)[O-])cc1NC(=O)c1ccc2c(c1)OCO2,0%,-8%,-12%,-6%,-1%
COc1cc(/C=N/NC(N)=O)ccc1OCC(=O)Nc1cc(C)c(C)cc1Br,1%,18%,-15%,?,-9%
O=C(Nc1ccccc1)Nc1cc(Cl)cc(Cl)c1,11%,-9%,27µM*,-1%,?
CCOc1ccc(S(=O)(=O)N2CCCCC2)cc1NC(=O)Cc1cccc(C(F)(F)F)c1,-6%,.,6%,-2%,-4%
Cc1ccc[n+](CC(=O)Nc2cccc(Cl)c2)c1,-4%,.,2%,-2%,11%
O=C(/C=C/c1ccccc1O)c1ccco1,-7%,.,17µM*,?,7%
CCNCCNC(=O)c1c(O)c2c([nH]c1=O)CCCC2,2%,-13%,1%,2%,-5%
CN(C)C(=O)c1ccc(-c2cc(C(F)(F)F)nn2C)s1,3.5µM*,.,15µM*,?,?
Nn1cnnc1SCC(=O)Nc1ccc(C2CCCCC2)cc1,3.5µM*,?,5.4µM*,?,?
CCC1(c2ccc(F)cc2)NC(=O)N(CC(=O)Nc2cc(C)on2)C1=O (stereo not drawn),-4%,.,0%,0%,-3%
CCOC(=O)C1CCCN(C2=NC(=O)/C(=C/c3ccc(OC)cc3)S2)C1 (stereo not drawn),-1%,.,-11%,0%,2%
O=C(CSc1nnc(-c2ccccn2)o1)Nc1ccccc1,2.5µM*,11µM*,-16%,?,2.5µM*
COc1ccc(C(=O)O/N=C(\N)Cc2cccs2)cc1OC,1%,.,5%,13%,5%
COC(=O)c1cc(Nc2nc3ccccc3nc2NS(=O)(=O)c2ccc(C)cc2)ccc1Cl,.,-2%,19µM*,.,.
Cc1ccc(CNCc2c(C(=O)O)c(C)n(Cc3ccc(C)cc3)c2C)cc1,.,5%,4%,.,.
Cc1ccc(/C=N/NC(=O)c2ccc(N(C)S(=O)(=O)c3ccccc3)cc2)cc1,-1%,.,8.5µM*,-38%,0%
COc1ccc(-c2cc(C(=O)Nc3ccc(S(=O)(=O)Nc4onc(C)c4C)cc3)c3ccccc3n2)cc1,2%,.,9.5µM*,2%,-3%
COc1cc(/C=N/NC(=O)c2nnn(-c3nonc3N)c2-c2cccs2)ccc1O,-1%,.,?,-11%,2%
